High-throughput results from PubChem.
Rows were chosen to be rich in hits. Some 8% of all compounds tested hit in one or more screens of this group.
LASV entry inh – qHTS for Inhibitors of binding or entry into cells for Lassa Virus. 4.1% of 18,000 active. Potency, µM (series often up to 49.2 µM), usual class: inhibitors. Lassa virus pseudotyped entry inhibition, cell-based qHTS
Marburg entry – qHTS for Inhibitors of binding or entry into cells for Marburg Virus; 6.5% of 18,000 active; Potency, µM (series often up to 49.2 µM), usual class: inhibitors; Marburg virus pseudotype entry/binding inhibition, cell-based
Large screens that a line does not name were inactive; ! = repeats disagree. Calls come from the whole dose curve; tested in HEK293 cells.

CC[C@H](C)[C@@H](C(=O)OC)N1Cc2ccccc2Oc2cc(Br)ccc2S1(=O)=O	none
OCCOCCN1CCN(C(c2ccccc2)c2ccc(Cl)cc2)CC1 (configuration not stated)	Marburg entry inconclusive
Cc1cc2c(nc1C)CCCN2CC(O)CN1CCN(C)CC1 (configuration not stated)	none
COc1ccc(-c2oc3cc(OC)c(OC(C)=O)c(OC)c3c(=O)c2OC)cc1OC(C)=O	LASV entry inh 0.316µM
O=C(NCCCN1CCCCCC1)C(c1ccccc1)C1CCCCC1 (configuration not stated)	LASV entry inh inconclusive, Marburg entry 10µM
N#C/C(=C\c1ccc(O)c(O)c1)C(=O)NCCCNC(=O)/C(C#N)=C/c1ccc(O)c(O)c1	none
CC(=O)OC1CC[C@@]2(C)C3CC[C@@]4(C)C(CC5O[C@@]6(CCC(C)CO6)C(C)C54)C3CC[C@@H]2C1 (some centres not stated)	none
CC[C@H]1OC(=O)[C@H](C)[C@@H](O[C@H]2C[C@@](C)(OC)[C@@H](O)[C@H](C)O2)[C@H](C)[C@@H](O[C@@H]2O[C@H](C)C[C@H](N(C)C)[C@H]2O)[C@](C)(O)C[C@@H](C)CN(C)[C@H](C)[C@@H](O)[C@]1(C)O	LASV entry inh inconclusive, Marburg entry 2.82µM
COC(=O)N[C@@H](c1cccc(F)c1)[C@]1(C(=O)OC)CCCC1=O	none
CC[C@@H](C(=O)O)[C@@H]1O[C@@H]([C@@H](C)[C@H](O)[C@H](C)C(=O)[C@H](CC)[C@H]2O[C@]3(C=C[C@@H](O)[C@]4(CC[C@@](C)([C@H]5CC[C@](O)(CC)[C@H](C)O5)O4)O3)[C@H](C)C[C@@H]2C)[C@@H](C)C[C@@H]1C	LASV entry inh 1µM, Marburg entry 6.3µM
C=C1C[C@H]2[C@@H]3C=C(C)C4=CC(=O)CC[C@]4(C)[C@H]3CC[C@]2(C)[C@@]1(OC(C)=O)C(C)=O	LASV entry inh inconclusive, Marburg entry 13µM!
CC[C@H](C)[C@@H]1O[C@]2(CC[C@@H]1C)C[C@H]1C[C@H](CC=C(C)[C@@H](O[C@@H]3C[C@H](OC)[C@H](O[C@@H]4C[C@H](OC)[C@H](O)[C@H](C)O4)[C@H](C)O3)[C@@H](C)C=CC=C3CO[C@@H]4[C@@H](O)C(C)=C[C@@H](C(=O)O1)[C@]34O)O2	Marburg entry inconclusive
NC(=O)c1sc(-n2cnc3ccccc32)cc1OCc1ccccc1Br	Marburg entry 16µM (no result: LASV entry inh)
O=C(OCc1cn([C@@H]2CN(C(=O)C3CCCCC3)[C@@H](c3ccc(Cl)cc3)C[C@@H]2O)nn1)c1ccccc1	Marburg entry inconclusive
COc1ccc2[nH]c(-c3cccc(F)c3)cc(=O)c2c1	Marburg entry inconclusive
O=C(c1ccc(N2CCC(NCCCn3ncc4ccccc43)CC2)cc1)N1CCOCC1	Marburg entry inconclusive
COC1=CC2C(=O)C(C1=O)C1c3ccccc3CC21 (configuration not stated)	none
O=C1c2ccccc2C(=O)N1CCCC[C@]12Cc3c(ccc4ccccc34)[C@H](O1)c1c(cc(-c3ccccc3)oc1=O)O2	Marburg entry inconclusive
CN(C)C(=O)c1ccc(-c2nc(Nc3ccc(F)cc3)c3ccccc3n2)cc1	none
CC(=O)Nc1cccc(C#Cc2cncnc2Nc2ccc(OCc3cccc(F)c3)c(Cl)c2)c1	Marburg entry 13µM (no result: LASV entry inh)
CN1CCN(CCC=C2c3ccccc3Sc3ccc(S(=O)(=O)N(C)C)cc32)CC1	LASV entry inh 20µM, Marburg entry 10µM
Cc1scc2c1N(C(=O)CN1CCN(C)CC1)c1ccccc1NC2=O	none
CC1(C)[C@@H](O)CC[C@]2(C)C3C(=O)C=C4C5C[C@@](C)(C(=O)O)CC[C@]5(C)CC[C@@]4(C)[C@]3(C)CC[C@@H]12 (some centres not stated)	none
COc1c2c(c(C(=O)/C=C/C(C)=C/c3ccccc3)c3c1OCO3)CCN(C)C2	Marburg entry 16µM
CCc1cc2c(nc1CC)CCN(CCC(C)=NOC[C@@H](C)[C@H](OCc1ccccc1)C(C)C)C2	none
CC(Oc1cc(-n2cnc3ccc(OCC4CCN(C)CC4)cc32)sc1C(N)=O)c1ccccc1Cl (configuration not stated)	Marburg entry 0.63µM (no result: LASV entry inh)
CCC(=O)c1ccc2c(c1)N(CCCN1CCN(CCO)CC1)c1ccccc1S2	LASV entry inh 14µM, Marburg entry 10µM
O=P12OCC=C[C@H](C[C@H](CC3C#C3)O1)O2	none (no result: LASV entry inh)
O=c1n(-c2ccccc2)c(=O)n2n1CC[C@@H]1C(=NOC[C@@H](O)COCc3ccco3)[C@H]3O[C@H]3[C@@H](O)[C@H]12	none
CCOC(=O)Nc1ccc2c(c1)N(C(=O)CN(C)C)c1ccccc1CC2	LASV entry inh inconclusive, Marburg entry 40µM
CCC(=O)O[C@](Cc1ccccc1)(c1ccccc1)[C@H](C)CN(C)C	Marburg entry 28µM
CC(C)CON=C1C[C@@H](O)[C@@H](O)[C@@H]2[C@H]3C(=O)N(C[C@@H]4CCCO4)C(=O)[C@@H]3CC[C@H]12	none
O=C1NC(=O)C(c2cccc(Cl)c2)=C1Nc1ccc(Cl)c(C(=O)O)c1	none
COc1ccc([C@]23Cc4cc(OC)c(OC)cc4[C@H](O2)c2c(c4ccccc4oc2=O)O3)cc1	none
CN(C)CCCSC(=N)N	Marburg entry 14µM!
Oc1ccc2c(c1)[C@@]13CCCCC1[C@@H](C2)N(CC1CCC1)CC3 (some centres not stated)	LASV entry inh inconclusive, Marburg entry 10µM
COc1ccc(NC(=O)c2ccc(-c3ccc(C)c4ccccc34)o2)cc1	none
[O][C@H]1[C@@H](O)[C@@H](CO)O[C@@H](O[C@@H]2[C@@H]3OC[C@H]2O[C@H](O[C@@H]2[C@@H](O)[C@H](C[C@@H]4[C@@H]5OC[C@H]4O[CH][C@@H]5O)O[C@H](CO)[C@@H]2OS(=O)(=O)O)[C@@H]3OS(=O)(=O)O)[C@@H]1O	Marburg entry 11µM
O=C(O)c1cccc(-c2noc(-c3ccccc3F)n2)c1	LASV entry inh 8.9µM, Marburg entry 3.2µM
C[C@H]1C[C@@H](C)C(=O)[C@@H]([C@H](O)CC2CC(=O)NC(=O)C2)C1	LASV entry inh 3.5µM, Marburg entry 1.1µM
C=CCN1c2ccccc2[C@]23CCC(=O)N(CCCOC(C)C)C2=NC(C(=O)OC)=C(C(=O)OC)[C@H]13	none
O=C(c1ccc(N2CCC(NCCCn3ncc4ccccc43)CC2)cc1)N1CCc2ccccc2C1	LASV entry inh inconclusive, Marburg entry 20µM
COC(=O)C1=C(C(=O)OC)[C@@H]2N(C)c3ccccc3[C@@]23CCC(=O)N(Cc2ccc4c(c2)OCO4)C3=N1	Marburg entry inconclusive
COC1=C(C(=O)c2ccccc2)C(=O)[C@@]2(CC=C(C)C)C[C@H](C(=O)OCC(F)(F)F)C(C)(C)[C@@]1(CC=C(C)C)C2=O	none
O=S1(=O)c2ccc(Br)cc2O[C@H]2CCN1C2	none
C=C(C)C[C@@]1(c2ccccc2)Oc2ccccc2C2=NCCN=C21	none
O=C(Nc1cccc(N2CCC(NCc3cnn(-c4cccc(F)c4)c3)CC2)c1)c1ccncc1	Marburg entry 2.5µM
O=C1CC[C@@]2(O)[C@H]3Cc4ccc(O)c5c4[C@@]2(CCN3CC2CC2)[C@H]1O5	none
COc1ccc2c(c1)C13CCCC[C@@H]1C(C2)N(C)CC3 (some centres not stated)	Marburg entry inconclusive
